Source: PubChem
Sampled rows, rich in hits. Any-hit rate of the full collection: about 21%.
Pf growth 48h = inhibits P. falciparum growth in the first generation, 48 h; Potency, µM (series often up to 28.7 µM), actives largely listed as inhibitors; hit rate 5.9% among 310,000; AID 504832; P. falciparum luciferase growth in erythrocytes, 48 h
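Growth was read as firefly luciferase luminescence after a 48 h, 37 C, 5% CO2 exposure of compounds to reporter-bearing P. falciparum cultures (0.1% parasitemia, 2% hematocrit final) in Albumax-supplemented RPMI 1640.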
SARS PLpro yeast-1 = blocks SARS-CoV papain-like protease in a yeast assay; Potency, µM (series often up to 32.9 µM), hits mostly activators; AID 485353; S. cerevisiae expressing SARS-CoV PLpro, growth rescue; hit rate 0.19% among 330,000; calls by dose curve; note: nearly all actives have a fitted effect of over 55% in size
Shiga inhibitor = Shiga toxin inhibition. hit rate 9.2% among 290,000. inhibition, % at 38.7 µM. AID 2315. Vero cells, Shiga toxin protein synthesis inhibition reporter; in the data active = inhibition mostly above about 28%, no sharp cut-off; inactive = mostly below about 43%
Pf growth 96h = P. falciparum growth inhibition at 96 hour, primary screen for plastid delayed-death inhibitors; P. falciparum luciferase reporter growth, 96 h; Potency, µM (highest dose often 28.7 µM), hits mostly inhibitors; hit rate 6.9% among 320,000; AID 504834
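Two-generation exposure (96 h) targets delayed-death phenotype. Reporter parasites carrying integrated firefly luciferase, in red cells at 2% hematocrit and 0.05% parasitemia final, kept at 37 C, 5% CO2; luminescence loss indicates inhibition.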
NS1 function inh = blocks influenza NS1 protein function; AID 2326; Potency, µM (top dose mostly 46.1 µM); hit rate 0.4% among 270,000; calls by dose curve; note: actives are rising curves; nearly all actives have a fitted effect of over 50% in size
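A cell-based growth assay was used: compounds that relieve NS1-induced slow growth of budding yeast raise OD600. Assay medium was yeast nitrogen base with ammonium sulphate and -URA supplement, pH 6.0, with 2% galactose.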
CHX counter = counter-screen hit for Shiga toxin inhibitors, cycloheximide; max response, %; cell reporter, cycloheximide protein synthesis inhibition counterscreen; hit rate 12% among 300,000; in the data active = max response mostly above about 13%, no sharp cut-off; inactive = mostly below about 14%; note: read at 38.3 µM for the half of the compounds with a filed dose
SARS PLpro yeast-2 = Rescues yeast growth by inhibiting SARS-CoV PLpro; yeast expressing SARS-CoV PLpro, growth phenotype rescue; AID 652038; hit rate 19% among 1,000; shares compounds with SARS PLpro yeast-1; calls only; call rule not given here
A number is an active result; i = inactive; ? = inconclusive; nt = no result shown; + = active, no number; [ ] = remark or other dose. Unless noted, calls come from the whole dose curve; as a rule, active = well fitted inhibition curve with a large enough effect; inconclusive = small, poorly fitted or top-dose-only effect, or another doubt; inactive = no such curve, though single readings can be large or run the other way.

SMILES	Pf growth 48h	SARS PLpro yeast-1	Shiga inhibitor	Pf growth 96h	NS1 function inh	CHX counter	SARS PLpro yeast-2
Cc1ccc(C)c(N2CCN(CCCc3ccccc3)CC2)c1	i	i	i	?	i	i	nt
CN(C)CCCNCCCNC(=O)/C(=N\O)c1ccccc1	?	i	i	i	i	i	nt
COc1cc(C(c2oc(CO)cc(=O)c2O)c2oc(CO)cc(=O)c2O)cc(OC)c1OC	i	?	i	?	nt	i	i
O=C(CCn1c(=O)oc2ccccc21)NC1=NCCS1	i	?	i	?	i	i	i
CCOC(=O)CNc1ccc(OC(F)(F)F)cc1	i	i	i	i	i	i	nt
CCn1cc(CNC(=O)CCSc2nc(-c3ccco3)cc(C(F)(F)F)n2)cn1	nt	i	i	i	i	i	nt
CCOC(=O)N1CCN(CCC(=O)Nc2ccccc2OC)CC1	i	?	i	13µM	i	i	i
O=C1COc2cc(S(=O)(=O)NCc3ccco3)c(Cl)cc2N1	?	i	nt	i	nt	nt	nt
CN(C(=O)COc1ccccc1)c1nc(-c2ccc(F)cc2)cs1	i	i	i	i	nt	i	nt
COc1ccc(C(c2oc(CO)cc(=O)c2O)c2oc(CO)cc(=O)c2O)cc1	i	4.5µM	i	?	i	i	+
Cc1ccc(CNC(=O)c2cn(C3CCCCC3)c(=O)c3c2c2ccccc2n3C)o1	nt	?	i	i	i	i	+
Fc1ccccc1OCCCCCN1CCCC1	?	2.5µM	i	i	i	i	i
O=C(Nc1cccc(Cl)c1)c1cccnn1	i	i	i	i	i	i	nt
COc1ccc(-n2nc([N+](=O)[O-])c(=NCCc3ccc(C)cc3)n2O)cc1	i	i	i	?	nt	i	nt
N#C/C(=C(/O)c1ccc([N+](=O)[O-])o1)c1nc2ccccc2[nH]1	i	i	i	i	i	i	nt
CN(C)C(Cc1ccccc1)C(=O)c1ccc(-c2ccccc2)cc1 (stereo not drawn)	nt	3.2µM	i	?	i	i	i
Cc1c(C)n(C)c2ccc(C(=O)NCCCN(C)C3CCCCC3)cc12	i	i	i	?	i	i	nt
O=S1(=O)NC(=NCCOCCO)c2ccccc21	i	i	i	i	i	i	nt
COC(=O)Nc1ccccc1C(=O)N1CCC(O)(c2ccc(Cl)cc2)CC1	i	?	i	i	i	i	i
C=C1CCN(C(Cc2ccccc2)C(=O)O)S(=O)(=O)c2ccccc21 (stereo not drawn)	nt	nt	i	nt	nt	i	nt
Cc1ccc(/C=C/S(=O)(=O)Nc2ccc(C)cc2)cc1	?	i	i	i	nt	i	nt
Cc1cc(C)c(C)c(OCCCCN2CCCCC2)c1	i	i	i	i	i	i	nt
O=C(N/N=C\c1cccc([N+](=O)[O-])c1O)C1COc2ccccc2O1 (stereo not drawn)	i	13µM	i	i	i	i	i
CC(=O)Nc1ccc2c(c1)n(C)c(=O)n2C	i	?	i	nt	i	i	nt
COc1ccccc1C(=O)Nc1cccc2c1CCCC2	i	?	i	?	i	i	i
SMILES	Pf growth 48h	SARS PLpro yeast-1	Shiga inhibitor	Pf growth 96h	NS1 function inh	CHX counter	SARS PLpro yeast-2
COCCNC(=S)N/N=C(\C)c1ccc(OC)cc1	i	22µM	i	i	i	i	+
COCCNC(=S)N/N=C(\C)c1ccc2cc(OC)ccc2c1	?	8.9µM	i	?	i	i	i
C/C(=N\NC(=O)CCCNc1ccc(C)cc1)c1ccccn1	?	?	i	?	i	i	+
O=S(=O)(c1ccc(S(=O)(=O)N2CCCC2)cc1)N1CCCCC1	i	i	i	i	i	i	nt
Cn1c(=O)n(C)c2cc(NC(=O)CCl)ccc21	1.5µM	10µM	i	?	i	23	+
COc1ccc2c(c1)[C@H]1[C@H](CO2)[C@H](c2ccccc2)[C@]2(C)C(=O)Nc3ccccc3C(=O)N12	?	i	nt	?	nt	nt	nt
Nc1c(Cl)ncnc1N/N=C/c1ccc2ccccc2n1	?	nt	121	3.7µM	i	69	i
CSc1nnnn1-c1ccc(Cl)cc1	i	i	i	?	i	i	nt
Cn1c(N)c(C(=O)COC(=O)CCc2c[nH]c3ccccc23)c(=O)n(C)c1=O	nt	3.5µM	i	i	i	i	i
Cc1[nH]n(-c2ccccc2)c(=O)c1/C=N\NC(=O)C1COc2ccccc2O1 (stereo not drawn)	?	10µM	i	?	i	i	i
COC(=O)CCCn1c(C)cc(C(=O)CCl)c1C	?	11µM	i	?	nt	i	+
COc1cccc(NC(=O)c2ccccc2Oc2ccccc2)c1	i	i	i	?	i	i	nt
COc1cc(OC)cc(C(=O)Nc2ccc(Nc3ccccc3)cc2)c1	i	i	i	i	i	i	nt
O=C(N/N=C/c1c(O)n(-c2ccccc2Cl)c(=O)c2ccccc12)C1COc2ccccc2O1 (stereo not drawn)	i	11µM	i	?	3.5µM	i	+
CC(=O)c1ccc(N2CCN(C(=O)c3ccco3)C(C)C2)c(F)c1 (stereo not drawn)	i	i	i	i	i	i	nt
O=C(CSc1nc2ccccc2[nH]1)NCC1CCCO1 (stereo not drawn)	i	i	i	i	i	i	nt
O=C(Nc1ccccc1Oc1cccnc1)C1CCCN(Cc2ccc(F)cc2)C1 (stereo not drawn)	?	i	i	i	?	i	nt
N#CNC(N)=Nc1ccc(Cl)cc1	nt	nt	nt	nt	i	nt	nt
CSCCC(C(=O)N(C)CC(=O)Nc1cccc(F)c1)N1C(=O)c2ccccc2C1=O (stereo not drawn)	i	i	nt	?	nt	nt	nt
Cc1ccccc1N(C(=O)c1snc(C(N)=O)c1N)C(C(=O)NCC1CCCO1)c1ccc(F)cc1 (stereo not drawn)	?	i	i	i	i	i	nt
Cc1nc2nc(-c3ccccc3)[nH]n2c(=O)c1C	i	i	i	nt	i	i	nt
N#CC1=C(N)Oc2c(ccc3cccnc23)C1c1cccnc1 (stereo not drawn)	?	?	i	nt	i	i	i
CCOc1ccc(CN(CCO)CCO)cc1[N+](=O)[O-]	i	i	i	i	i	i	nt
O=C(CCC(=O)N/N=C/c1ccccc1O)NCc1ccccc1	i	i	i	i	i	i	nt
O=C(OCc1ccccc1)c1ccc2c(c1)-c1ccccc1C2=O	9.3µM	16µM	27	?	i	16	i
CC1Cc2ccccc2N1C(=S)NC(=O)c1ccco1 (stereo not drawn)	i	i	i	i	nt	i	nt
COc1ccccc1/C=C1\SC(=S)N(CCC(=O)NC2=NCCS2)C1=O	i	4µM	i	i	i	i	i
Cc1ccc(-n2c(O)c(/C=N/NC(=O)C3COc4ccccc4O3)c3ccccc3c2=O)cc1 (stereo not drawn)	i	?	i	i	?	i	?
CC(C)(C)C1=C(C#N)C(c2cccnc2)C(C#N)=C(N)O1 (stereo not drawn)	i	18µM	i	i	i	i	i
